The whole screen tested about 63,000 compounds, of which about 1,100 (1.7%) were called active.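 Rule for the calls: active = compounds whose percent cytotoxicity in the single-dose primary screen, scaled between solvent and toxic-drug controls, exceeds 50; inactive = the rest.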 Shown is part of a subset that was picked to be rich in actives. Measured potencies and affinities stand elsewhere.
Assay: cytotoxicity in KRAS-transformed pancreatic duct cells, primary screen, cell-based, fluorescence, HTS (AID 431);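 note: 0% = DMSO solvent wells and 100% = doxorubicin-treated wells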
Conditions: HPDE-C7K KRASV12 cells, Alamar Blue viability, 48 h; at 10 µM; stronger effect = higher value
For c1ccc(Nc2ccccc2Nc2ccccn2)nc1, the cytotoxicity was -10.1% (inactive). With COc1ccc(OC)c(NC(=O)c2cc3ccccc3o2)c1 the cytotoxicity was -12.4% (inactive). For Cc1cccc(OCC(O)Cn2c(NCc3cccnc3)nc3c2c(=O)[nH]c(=O)n3C)c1 (configuration not stated), the cytotoxicity was -23.4% (inactive). With CCCCc1c(C)nc(N)[nH]c1=O the cytotoxicity was 1.6% (inactive). In the case of O=C(Oc1ccc2c(c1)OCO2)c1ccncc1, the cytotoxicity is reported as 12.7% (inactive). In the case of O=C(c1ccc(F)cc1)C1CCN(CCn2c(=O)[nH]c3ccccc3c2=O)CC1, the cytotoxicity is reported as 5.6% (inactive). In the case of Cc1cccc(NC(=O)c2cc3n(n2)C(C(F)(F)F)CC(c2ccc4c(c2)OCO4)N3)c1 (configuration not stated), the cytotoxicity is reported as 75.8% (active). With CCCCn1c(SCC(=O)OCC)nc2c1c(=O)[nH]c(=O)n2C the cytotoxicity was 2.4% (inactive). With Oc1c(/C=N/c2ncn[nH]2)ccc2ccccc12 the cytotoxicity was 65.8% (active). In the case of Cn1cc(/C=N/n2cnc3sc4c(c3c2=O)CCCC4)c2ccccc21, the cytotoxicity is reported as 7.8% (inactive). In the case of O=c1[nH]c2ccccc2n1CCCN1CCN(C(c2ccccc2)c2ccccc2)CC1, the cytotoxicity is reported as 31.4% (inactive). In the case of CCOCCOC(=O)c1[nH]c2c(c1C)C(=O)CC(c1ccc(N(C)C)cc1)C2 (configuration not stated), the cytotoxicity is reported as 5.2% (inactive). For CSc1ccc(S(=O)(=O)Nc2ccc3c(c2)OCCO3)cc1, the cytotoxicity was 9.5% (inactive). With CN(C)S(=O)(=O)c1ccc(S(=O)(=O)Nc2ccc3c(c2)oc2ccccc23)cc1 the cytotoxicity was -0.2% (inactive). For COc1ccc(OC)c(-c2nnc(NC(=O)C(C)Sc3nncn3C)s2)c1 (configuration not stated), the cytotoxicity was 4.7% (inactive). In the case of Nc1c(C(=O)NCCN2CCOCC2)c2nc3ccccc3nc2n1CCc1ccccc1, the cytotoxicity is reported as 18.1% (inactive). For O=C(NCCCNC(=O)c1ccccn1)c1ccccn1, the cytotoxicity was 9.7% (inactive). In the case of CCN(CC)CCCN1C(=O)C(=O)/C(=C(/O)c2cc(C)ccc2C)C1c1cccnc1 (configuration not stated), the cytotoxicity is reported as -4.8% (inactive). For CCOC(=O)C1=C(N)n2c(s/c(=C/c3ccco3)c2=O)=C(C(=O)OC)C1c1ccco1 (configuration not stated), the cytotoxicity was 73.7% (active). In the case of CCC1(C)Cc2c(sc3c2c(=O)n(C)c2nnc(SCc4ccccc4)n32)CO1 (configuration not stated), the cytotoxicity is reported as 3.4% (inactive). For c1ccc(-c2nc(-n3ccnc3)nc(-n3ccnc3)n2)cc1, the cytotoxicity was 19.8% (inactive). In the case of COc1ccccc1OCc1ccc(C(=O)n2nc(C)c(Cl)c2C)o1, the cytotoxicity is reported as -1.6% (inactive). For CCCCOC(=O)c1ccc(NC(C)=O)cc1, the cytotoxicity was -20.2% (inactive). In the case of Clc1ccc(-n2nnnc2Sc2ncnc3sccc23)cc1, the cytotoxicity is reported as -6.3% (inactive). For COc1ccc(CC(=O)N2CCNC2=O)cc1, the cytotoxicity was -17.1% (inactive). For N#Cc1ccc(CSc2nnc(-c3ccccn3)n2-c2ccccc2)cc1, the cytotoxicity was 10.8% (inactive). In the case of CCOC(=O)c1cnc(=O)[nH]c1C, the cytotoxicity is reported as 1.1% (inactive). For Cc1cc(Cl)ccc1OC(C)C(=O)Nc1ccccc1N1CCOCC1 (configuration not stated), the cytotoxicity was -12.8% (inactive). For Cc1ccc(C)c(S(=O)(=O)C(C#N)c2nc3ccccc3nc2N2CCCC2)c1 (configuration not stated), the cytotoxicity was 14.7% (inactive). With O=C(Oc1c(Cl)cc(Cl)c2cccnc12)N1CCOCC1 the cytotoxicity was -2.4% (inactive). With CCCCCCOC(=O)C(C#N)c1nc2ccccc2nc1N1CCN(CC)CC1 (configuration not stated) the cytotoxicity was 5.9% (inactive). With CC1CN(C(=O)c2cc3cc(Cl)cc(Cl)c3oc2=O)CC(C)O1 (configuration not stated) the cytotoxicity was -12.2% (inactive). With CC(=O)OC[C@H]1O[C@@H](n2ccc(=O)[nH]c2=S)C(OC(C)=O)C1OC(C)=O (some centres not stated) the cytotoxicity was 4.5% (inactive). In the case of Cc1cc(OCc2nn[nH]n2)c2c(C)c(Cc3ccccc3)c(=O)oc2c1, the cytotoxicity is reported as 13.7% (inactive). With CCOC(=O)CC(=O)CSc1nc(N)c(C#N)c(-c2ccc(F)cc2)c1C#N the cytotoxicity was 16.5% (inactive). With O=C(Nc1ccc2c(c1)OCCO2)c1ccc(Br)c(S(=O)(=O)N2CCOCC2)c1 the cytotoxicity was -7.9% (inactive). For Cc1nnc2sc(-c3cc4ccccc4o3)nn12, the cytotoxicity was 8.5% (inactive). For Clc1ccccc1-c1nnc2sc(-c3ccncc3)nn12, the cytotoxicity was 3.4% (inactive). For O=C(c1ccncc1)c1ccc(Br)cc1, the cytotoxicity was 1.4% (inactive). With c1cn2c(NC3CCCC3)c(-c3ccc(N4CCOCC4)cc3)nc2cn1 the cytotoxicity was 7.8% (inactive). In the case of CC(C)Cn1c(N)c(C(=O)NCc2cccs2)c2nc3ccccc3nc21, the cytotoxicity is reported as 92.2% (active). With CCc1nc(NCC2CCCO2)c(C#N)c2c1COC(C)(C)C2 (configuration not stated) the cytotoxicity was -3% (inactive). In the case of O=C(CN1C(=O)NC2(CCCCCCC2)C1=O)N1CCOCC1, the cytotoxicity is reported as -1.1% (inactive). With Cc1cc(N2CCN(c3cccc(C(F)(F)F)c3)CC2)n2ncnc2n1 the cytotoxicity was -14.7% (inactive). With O=S(=O)(c1ccc2nc(Cc3ccccc3)[nH]c2c1)N1CCOCC1 the cytotoxicity was 2.7% (inactive). For O=S(=O)(Nc1ccc(-c2nc3ccccc3o2)cc1)c1ccccc1, the cytotoxicity was 52% (active). In the case of FC(F)(F)c1cccc(-c2ccc(-c3csnn3)o2)c1, the cytotoxicity is reported as -13.4% (inactive). In the case of COc1ccccc1CN(Cc1ccco1)S(=O)(=O)c1ccc(-n2cnnn2)c(OC)c1, the cytotoxicity is reported as 20.8% (inactive). For COc1ccc(N2CCN(Cc3cc(=O)oc4ccc(Cl)cc34)CC2)cc1, the cytotoxicity was -1.6% (inactive). For Cc1cc(C)c2nc(-c3ccccn3)cc(C(=O)Nc3cc(C)on3)c2c1, the cytotoxicity was 8.1% (inactive). With Cc1nnc(Sc2nc(Sc3nnc(C)s3)nc(N3CCN(C)CC3)n2)s1 the cytotoxicity was 102% (active). With c1cncc(C2Nc3ccccc3-c3nc4ccccc4n32)c1 (configuration not stated) the cytotoxicity was 3.3% (inactive). With COc1cccc(Oc2cnc(N)nc2-c2ccc(OC)cc2O)c1 the cytotoxicity was 45.2% (inactive). In the case of c1ccc(CSc2nnc(-c3cccs3)n2Cc2ccco2)cc1, the cytotoxicity is reported as -21.5% (inactive). In the case of COCCNC(=O)c1cc(-c2ccc(Cl)c(Cl)c2)on1, the cytotoxicity is reported as -9.5% (inactive). In the case of O=C(Nc1ccccc1)c1ccc(S(=O)(=O)NCc2ccco2)cc1, the cytotoxicity is reported as -6.4% (inactive). With CCOC(=O)c1ccc(NC(=O)N2CCc3ccccc32)cc1 the cytotoxicity was 16.1% (inactive). With CCCCn1c(SCC(=O)Nc2cc(C)on2)nc2ccsc2c1=O the cytotoxicity was -1.8% (inactive). With CCCC(=O)n1nc(-c2ccco2)nc1SCc1ccccc1 the cytotoxicity was 2.3% (inactive). For COc1ccc(-c2nc(N)nc(C)c2Oc2ccccc2Br)c(O)c1, the cytotoxicity was 92.6% (active). For C/C=C(/C(=C/C)c1ccc(O)cc1)c1ccc(O)cc1, the cytotoxicity was 111% (active). In the case of CCOC(=O)Cn1nnnc1C(CC)N(Cc1cccs1)Cc1cc2cc(C)ccc2[nH]c1=O (configuration not stated), the cytotoxicity is reported as -3.3% (inactive). With CCC(c1nnnn1Cc1ccco1)N(CCc1ccccc1)Cc1cc2cc(C)ccc2[nH]c1=O (configuration not stated) the cytotoxicity was 36% (inactive). With CCOC(=O)c1ccc(N2CC(O)=C(c3nc4ccccc4c(=O)[nH]3)C2=N)cc1 the cytotoxicity was 51.4% (active). For CN(C)/C=C1/Sc2ccccc2C1=O, the cytotoxicity was -18.3% (inactive). For O=C(Nc1ccc(N2CCOCC2)c(Cl)c1)c1c(F)c(F)c(F)c(F)c1F, the cytotoxicity was 64.4% (active). In the case of Brc1ccc(-c2nc(-c3ccncc3)no2)o1, the cytotoxicity is reported as 0.3% (inactive). With Cc1ccc2nc(NCCO)nc(-c3ccccc3)c2c1 the cytotoxicity was 16.3% (inactive). In the case of CCOC(=O)c1c(C)noc1CP(=O)(c1ccccc1)c1ccccc1, the cytotoxicity is reported as 2.6% (inactive). For CCSc1nc2c(c(=O)n(C)c(=O)n2C)n1Cc1ccc(Cl)cc1, the cytotoxicity was 1.1% (inactive). In the case of Cc1ccc(NS(=O)(=O)c2cc(C(=O)N3CCOCC3)ccc2C)cc1C, the cytotoxicity is reported as -4.4% (inactive). With Cc1cc(NC(=O)CSc2nnc3c(C)cc4cc(C)c(C)cc4n23)no1 the cytotoxicity was 10.3% (inactive). In the case of CCOC(=O)c1ccc(N2C(=O)C(C)=C(C)C2=O)cc1, the cytotoxicity is reported as 35.6% (inactive). With Cc1ccc2nc(NC3=NCN(Cc4ccco4)CN3)nc(C)c2c1 the cytotoxicity was 8.2% (inactive). With CN1CCN(CCCN2c3ccccc3Sc3ccc(Cl)cc32)CC1 the cytotoxicity was 82.7% (active). With c1csc(-c2nn3c(C4COc5ccccc5O4)nnc3s2)c1 (configuration not stated) the cytotoxicity was -1.6% (inactive). For O=C(Nc1ccc2oc(-c3ccccc3)nc2c1)c1ccc2c(c1)OCCO2, the cytotoxicity was 37% (inactive). In the case of CCc1nc(N2CCOCC2)c(C#N)c2c1CCCC2, the cytotoxicity is reported as -2.9% (inactive). With O=S(=O)(Nc1nc2ccccc2nc1NCc1ccco1)c1ccc(Cl)cc1 the cytotoxicity was 20.9% (inactive). For Cc1ccc(S(=O)(=O)N(C)Cc2nc(-c3ccncc3)no2)cc1, the cytotoxicity was -0.7% (inactive). For COc1cc(C(=O)OC(C)CN2CCN(C)CC2)cc(OC)c1OC (configuration not stated), the cytotoxicity was -37.3% (inactive). For COc1cc(C2C(C#N)=C(C)NC3=C2C(=O)CC(C)(C)C3)cc(OC)c1O (configuration not stated), the cytotoxicity was 6.8% (inactive). In the case of CC(=O)C1=C(C)NC(SCC(=O)c2ccc(Cl)c(Cl)c2)=C(C#N)C1c1ccco1 (configuration not stated), the cytotoxicity is reported as 77.4% (active). With Cc1ccc(C(=O)CSc2nnc(CNc3nc(-c4ccccc4)cs3)n2C)cc1 the cytotoxicity was 4.1% (inactive). For CCOc1cc(NC(=O)c2ccco2)c(OCC)cc1NC(=O)c1cc(OC)c(OC)c(OC)c1, the cytotoxicity was 7.5% (inactive). For CCOC(=O)NC(Nc1ncccn1)(C(F)(F)F)C(F)(F)F, the cytotoxicity was -17.3% (inactive). For CCCn1c(Sc2nnnn2-c2ccccc2)n[nH]c1=O, the cytotoxicity was -14.1% (inactive). For CCN(CC)S(=O)(=O)c1cc(C(=O)Oc2ccccc2OC)ccc1OC, the cytotoxicity was 2.8% (inactive). For Cc1ccc(NC(=O)c2nnn(-c3cc(C)cc(C)c3)c2N)cc1, the cytotoxicity was 51.9% (active). For Cn1nnc2cc(C(=O)NC(C)(C)C)ccc21, the cytotoxicity was 3.4% (inactive). With COc1cccc(-c2nc(CS(=O)(=O)CC(=O)NCCC(C)C)c(C)o2)c1 the cytotoxicity was 2.6% (inactive). In the case of O=C(C1CCN(S(=O)(=O)c2cccc3cccnc23)CC1)N1CCCC1, the cytotoxicity is reported as 3.6% (inactive). In the case of CCCC(=O)N1CCN(c2ccc(C(=O)c3ccc(OC)c(Br)c3)cc2F)CC1, the cytotoxicity is reported as 62.5% (active). With O=C(CCN1CCN(c2ccccc2F)CC1)Nc1ccccc1F the cytotoxicity was -5.4% (inactive). For Cn1cc(/C=N/n2cnc3scc(-c4ccc(Cl)cc4)c3c2=O)c2ccccc21, the cytotoxicity was 77.5% (active). In the case of O=S(=O)(Nc1ncnc2sc3c(c12)CCC3)c1ccc(Cl)s1, the cytotoxicity is reported as 50.7% (active). In the case of CCCCn1nc(NC(=O)c2cccs2)c2cc3cc(OC)ccc3nc21, the cytotoxicity is reported as 23.2% (inactive). For CCn1cc(C(=O)NCCCN(C)C)c(=O)c2cc(F)c(N3CCN(C)CC3)cc21, the cytotoxicity was -0.3% (inactive). In the case of c1csc(CSc2nc3ccccc3s2)c1, the cytotoxicity is reported as -17.1% (inactive). In the case of COC(=O)c1ccc(N=c2sc(C(=O)OC)cc(=O)n2C)cc1, the cytotoxicity is reported as -16.7% (inactive). For O=C(CNC(=O)c1ccco1)OCc1ccc(Cl)cc1, the cytotoxicity was -3% (inactive). In the case of O=C(NCc1ccccn1)C1CCC(=O)N1C1CCCC1 (configuration not stated), the cytotoxicity is reported as 2.2% (inactive).

From PubChem BioAssay AID431 (Sanford-Burnham Center for Chemical Genomics, 2006)
